Test results from paper PMC6212790, “How bacterial xenogeneic silencer rok distinguishes foreign from self DNA in its resident genome”.
The full ranking holds about 33,000 sequences; the median of “e-score” is about -0.037, and the highest 2% start at about 0.34. This is one part of a sample in which the highest values are shown more often than they occur.

These sequences were tested against T1, GST-Rok (full length) (Bacillus subtilis subsp. subtilis str. …, UniProt O34857 1-191) (assay: protein binding microarray; Rok is a gene silencer of Bacillus subtilis; high values mean tight binding). Conditions: protein: recombinant; tags: GST (pTH5325, pDEST15-Magic modified); dsDNA, one strand shown.
T1 sequence: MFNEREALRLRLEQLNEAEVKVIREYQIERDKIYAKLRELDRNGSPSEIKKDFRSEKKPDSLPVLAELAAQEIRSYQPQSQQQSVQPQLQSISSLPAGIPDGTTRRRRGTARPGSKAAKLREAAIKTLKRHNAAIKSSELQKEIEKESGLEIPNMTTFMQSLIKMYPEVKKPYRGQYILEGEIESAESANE
Method in brief: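 Each has a 25-mer constant primer and a 35-mer variable part from a de Bruijn sequence of order 10, covering every non-palindromic 8-mer at least 32 times (palindromic 16). Preference for each 8-mer is given as a rank-based, unitless enrichment score (E-score). Its range runs from 0.5 (most favored) to −0.5 (most disfavored).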

Sequence | binding signal [E-score]
ACCCTGTC | -0.0851
AGTAGACA | 0.0413
CTTACGTA | 0.179
ACCTATGG | -0.177
TACCAGCA | 0.135
ACATCGAT | 0.166
CAAATATC | 0.285
CGCCATTC | -0.0796
CACTACTA | 0.354
GAAATGCA | -0.095
CCGGTAAA | 0.107
AAACTCTC | 0.106
CTAGTTGA | 0.226
CGTATGGA | 0.128
ATCCTTCC | -0.158
ATTTAGTG | 0.166
GATCGATA | 0.269
CTCTACTA | 0.216
ACTAGATC | 0.327
CGCGGTTA | -0.0283
CTACATAC | 0.269
ACCTTCAG | -0.119
TAATAGGA | 0.202
ACTATTAG | 0.244
AGTAAATA | 0.387

Sequence | binding signal [E-score]
CGTGACCA | -0.0921
ATAGATAG | 0.34
CGCCCTTA | -0.158
ATTAAGAC | -0.0587
CGTTTTAA | 0.191
CCAAACGA | 0.042
CAGTACGA | -0.048
AATATTTA | 0.325
GTCGCTAA | 0.16
ATGGACAT | 0.0858
GAATAGAA | 0.101
AACACCGT | 0.146
CAGTACTG | 0.0294
AGCTACAA | 0.205
CTTATATC | 0.141
TCAACGAA | 0.0593
TGTTAACA | 0.207
TAGAAGAA | 0.109
CATGGTAG | 0.168
GTAGTTTA | 0.382
CGGTAGGA | 0.281
AGTAAATG | 0.19
GTATGTGA | 0.247
GTTAGAAC | 0.0808
ATGTCCGG | -0.00967

Sequence | binding signal [E-score]
TACGACCA | -0.0634
AGATACCG | 0.12
AATGTACA | 0.347
AGTTACTA | 0.345
ATTTTGAA | 0.162
AGTAGTAA | 0.384
AAAATAAT | 0.246
CACTAATA | 0.277
CAGTTCTC | 0.00617
ATACAAAC | 0.354
CTGCGAGA | -0.11
ATATACTC | 0.288
GCCGTTAA | -0.0418
ACTAAAAA | 0.21
AACCTATA | 0.239
ATCTACGG | 0.158
GCGGTAGC | 0.0476
GCCCGTAA | -0.148
CCTCGATA | -0.188
AATGGTAG | 0.398
CGAATCTC | -0.0708
ACATCTAG | 0.325
AAATGTAG | 0.297
GTCAAAAC | 0.00409
AAGTATAA | 0.142

Sequence | binding signal [E-score]
AACTTCTA | 0.296
ACATAGTC | 0.114
GAAATACA | 0.184
AAAAAATA | 0.314
GAGTAGTA | 0.311
GTAATAGA | 0.257
CCCAAACC | -0.181
CATACTTC | 0.191
AAGTAGTA | 0.332
AGTACTAT | 0.388
AACTTATA | 0.403
AGATAGAC | 0.108
AGGTAGAT | 0.359
GTGCCAAA | -0.127
CTAATCTA | 0.362
AGACTGGA | -0.123
TACTAGTA | 0.45
GGTGTGTA | 0.271
ATTTCTAG | 0.333
AAGGACGA | -0.157
CAAACCTA | 0.145
ACAAAATC | -0.0365
ATTACTAC | 0.355
CGTAGTAG | 0.204
TCAACCAA | -0.0239

Sequence | binding signal [E-score]
GACCATAA | -0.0227
GTACCATA | 0.339
ACTTTCTA | 0.386
ACCGGACT | -0.00817
ACCGGCCG | -0.0951
AAGCAAGG | -0.19
GATGTAGA | 0.209
CTAGTAGA | 0.404
CCACTAGC | -0.055
CAATTATG | 0.175
GGCTAGTA | 0.0598
ATGGTGAG | -0.0135
AGAAAATA | 0.328
AATCTTCG | 0.0665
GAAACGGC | -0.103
TACACATA | 0.315
CATACATG | 0.143
GGTGTCGA | -0.128
CGCTTTTC | 0.046
AGAAAACC | -0.176
CAACTAGC | 0.203
ATATATAT | 0.471
ACTAGATG | 0.339
CTATCTAA | 0.264
ACTAGACG | -0.0512

Sequence | binding signal [E-score]
CAGTTATA | 0.288
GGTATTCA | -0.0162
ATAGAAAC | 0.288
CGACTGAC | 0.00526
CGTAGAAG | 0.128
ACAGAGGC | -0.125
CCTTACCG | 0.0725
AACTACTT | 0.418
ATACCTAG | 0.31
ATAAATTA | 0.347
AAAAACCG | -0.0149
TCGGTAAA | 0.136
GAAAATAA | 0.145
GATACTAC | 0.278
GCGACTTA | 0.0295
GAGTAATA | 0.318
CTAATCGA | 0.122
ACTATAGG | 0.0843
CAATATCA | 0.183
CTACTAAA | 0.357
ACGAACTG | 0.0336
CAAATCTA | 0.377
AATGTATA | 0.388
GACTATTA | 0.157
GCTGGCAC | -0.181

Sequence | binding signal [E-score]
ACTAGTTC | 0.329
AGATATAG | 0.151
GATATAGA | 0.228
AATTTATA | 0.435
ACAGTAAC | 0.293
GAACTATC | 0.292
ATAACTTA | 0.265
CGAACCCG | -0.099
AGCTACTA | 0.291
ACCTACTG | 0.295
AACCGCCC | -0.131
ATAAATTG | 0.336
ACTTGTAC | 0.345
AAATATTT | 0.337
AATAAATG | 0.295
GCTATCAA | 0.164
ATTATTTA | 0.406
AGTGATAA | 0.145
GGTAAATA | 0.299
AACTAGAG | 0.107
ATAACTAG | 0.243
ACCGGTAG | 0.374
AATATGTC | 0.106
CACTATAA | 0.303
TAACTATA | 0.341

Sequence | binding signal [E-score]
GATATTTA | 0.351
GAACCGAC | -0.0645
TCTCGACA | -0.0144
GCTTCAAC | 0.127
GGGTTGCA | -0.161
CTATTGTA | 0.381
ATTATATC | 0.377
ATGTATAG | 0.244
AACTACTC | 0.381
CAATAACG | 0.0291
CATTATAG | 0.255
TACATACA | 0.341
AACCTTAC | 0.0321
ACTGTACT | 0.209
GCTAGTAC | 0.181
AAACTACT | 0.484
GTTTGTAA | 0.172
GCTCCTAC | -0.158
GACAACTA | 0.333
AATACTCT | 0.11
ATAGGTAA | 0.223
GAAGTATA | 0.169
CCACCTAA | -0.104
CGTAGCTC | 0.0159
AAAAGGAG | -0.188

Sequence | binding signal [E-score]
ACTTATAT | 0.332
AAATATAT | 0.429
AGTATTTG | 0.31
AGCTACTG | 0.294
ACTACCAG | 0.238
GCATGTTA | 0.0472
CCTCACCG | -0.0671
ATACTCTC | -0.0829
AATACTAT | 0.359
AAGGTTGT | -0.00326
AGCCCTAA | -0.164
ATAAATAT | 0.339
TACCGAAA | 0.225
AGTAGATC | 0.324
ACCATGTA | 0.385
ACGGTATA | 0.252
GTTGTATA | 0.348
CACTTATC | 0.23
GGAAATAC | 0.101
ACCATGCT | -0.182
ACTGCCGC | -0.152
AATATAGC | 0.32
GATCAGAA | 0.11
GAGAACTA | 0.326
TGATTCAA | -0.164

Sequence | binding signal [E-score]
CTGGCAGA | -0.0653
AGCAGAGA | -0.129
GTAGATAC | 0.359
AACAAACA | 0.0686
AGAAACAA | 0.253
CGTATCGA | 0.0045
GTCGTTTA | 0.0636
GTGCTATA | 0.147
AATCGGAA | 0.0335
CCTAATTC | 0.0288
TATACTAA | 0.364
ATGCGGCA | 0.0193
GCTGTGAC | -0.0172
CTAACATA | 0.186
ACGGTAGG | 0.137
ATTGGCTC | -0.0706
GATAATAC | 0.187
GCATATAC | 0.268
TCTTAAGA | 0.00924
ATTTTACC | 0.351
ATAAACTG | 0.175
AATCTAGG | 0.231
AAATTCTC | 0.0375
ACTGGTGG | -0.172
GGTAATAA | 0.313

Sequence | binding signal [E-score]
CCTCCAAC | -0.135
GTCCAGAA | -0.0598
GCATACTA | 0.325
GATATATA | 0.365
GGATAGTA | 0.208
ACTATTGC | 0.401
ACCGGTAA | 0.255
ACAAGTCG | -0.122
AGTTTTAC | 0.301
CGTGATAA | 0.124
ATTCGAAT | 0.342
ATACACAT | 0.303
ATAGCTAT | 0.373
ACTATTAT | 0.386
GCTGTAAA | 0.151
ATATTCAT | 0.319
CACAAATG | -0.0865
ATCGATAA | 0.332
GAATGGTA | 0.317
TAGAAATA | 0.409
ATAAAGAA | -0.0956
GAACACCA | -0.0539
ATCTATTA | 0.312
GGCTTTAC | 0.00573
TAGCAGGA | -0.0921

Sequence | binding signal [E-score]
CAAATATG | 0.194
AGTAGAAT | 0.42
GATTTATA | 0.315
CTAGATAG | 0.346
ACATATGA | 0.069
AATCTATA | 0.384
GCTACGTA | 0.298
AACTACGG | 0.204
CGAAACTC | -0.0462
GTGGTAGA | 0.435
ATATAATC | 0.152
CCTAAACC | -0.152
AGTTATAT | 0.291
TAATAACA | 0.238
AAGCTTGT | 0.0413
CCTAGTTA | 0.209
CATCTATA | 0.199
CGTGCGGA | -0.0584
TAAATTTA | 0.361
GCTCTCAA | -0.174
ATCGAAAC | 0.0448
CATTAATA | 0.171
CGTAGGTA | 0.347
TAGTCTGA | 0.148
AGAGTTAC | 0.152

Sequence | binding signal [E-score]
CAAATTAG | 0.21
ACTGCTAG | -0.0701
GTCTACTA | 0.261
GATATATC | 0.39
CAGCCCGG | -0.158
ACATAAGT | 0.127
ATCAATGA | 0.0966
GGGTAGAA | 0.359
GGAAGGTA | 0.0109
GCCTACAA | 0.107
AGGTTCAT | -0.0409
AGGCACTG | -0.0252
GCCCACTA | 0.00538
GAAGCTAC | 0.323
CAGTAGAG | 0.142
CGTAGCTA | 0.365
CGCTGAGC | -0.0254
CTGATAAG | 0.0753
GATATGGA | 0.139
GAAACTAC | 0.469
ACGAGCTA | -0.107
GGCAGTAC | -0.0236
CAAACTAC | 0.43
AACCCAAC | 0.212
CTATACAA | 0.296

Sequence | binding signal [E-score]
CAATATTA | 0.254
GTGATTCA | -0.0295
CAGTTTCA | -0.0996
CTTTTATC | 0.118
GGAGCAAC | -0.104
GTTAGTTA | 0.258
ACGAGTCC | -0.192
AATAAATA | 0.345
AACTAAGA | 0.138
CAAATTTA | 0.168
CAGTGCGG | -0.0903
ATTGCCGG | -0.0899
AAGCGCAG | -0.165
CTGGTAGA | 0.335
CACCATCG | -0.0961
CAAAAAAC | 0.0394
ATTCACCC | 0.0731
ACAACTAG | 0.351
AATTTGGT | 0.177
ACCGTACT | 0.0822
GCAGAACC | -0.0431
TAACAGTA | 0.355
AATTATAA | 0.361
